Records with an inconclusive call do not appear. Entries that show only a call come without a potency. Activity calls are given as the source filed them. Calls come from the whole dose curve; as a rule, active = well fitted inhibition curve with a large enough effect; inconclusive = small, poorly fitted or top-dose-only effect; inactive = flat fitted curve, though single readings scatter.

The experiment deals with CP203. Put plainly: qHTS profiling for inhibitors of Plasmodium falciparum proliferation (AID 504749). Note: nearly all actives have a fitted effect of over 60% in size. To be noted: P. falciparum in erythrocytes, SYBR Green DNA, 72 h; series mostly up to 28.7 µM. The essentials:
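P. falciparum-infected erythrocytes (0.3% parasitemia, 2.5% hematocrit final) were exposed to compounds for 72 h at 37 C in 5% CO2, then lysed with SYBR Green buffer overnight at room temperature; parasite DNA fluorescence was normalized to artemisinin and DMSO controls.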
A general note: In qHTS, concentration-response curves come from the screen itself.
As to `CCN(CC)C(=O)c1cccnc1`, the Potency result is “inactive”.

For the compound `CNC(=O)C[C@@H](N)C(=O)N[C@@H](C(=O)N[C@@H]1C(=O)N2[C@@H]1SC(C)(C)[C@@H]2C(=O)O)c1ccc(O)cc1`, the Potency entry is “inactive”.

For `CCCCCCCCCCCCCCCCCC(=O)OCC(C)O` (stereo not drawn), the Potency result is “inactive”. Regarding `NC(=S)NS(=O)(=O)c1ccc(N)cc1`, the Potency entry is “inactive”. Under `N=C(N)n1cccn1` stands “inactive”. Under `Nc1ncnc2c1ncn2CCOCP(=O)(O)O` stands “inactive”; under `CCC(C(=O)NC(N)=O)c1ccccc1` (stereo not drawn), “inactive”. On to `CC(C)CCC[C@@H](C)[C@H]1CC[C@H]2[C@@H]3CC=C4C[C@@H](O)CC[C@]4(C)[C@H]3CC[C@]12C`, for which the Potency entry is “inactive”.

As for `CC1=CCC2CC1C2(C)C` (stereo not drawn), the Potency entry was “inactive”. Under `NC(N)=O` stands “inactive”; under `Cc1ncc(C[n+]2csc(CCOP(=O)(O)OP(=O)(O)O)c2C)c(N)n1`, “inactive”. Under `Nc1nc(=O)n([C@@H]2CS[C@H](CO)O2)cc1F` stands “inactive”; under `CCOC(=O)[C@@H](N)CS`, “inactive”. `OCC(O)CO`: the Potency entry is “inactive”. In the case of `O=C1c2ccccc2C(=O)C1c1ccc(F)cc1`, the Potency entry is “inactive”. For the compound `O=C(O)COc1ccccc1/C=N/NC(=O)c1ccncc1`, the Potency entry was “inactive”. The entry for `Cc1cccc(C)c1NC(=O)C1CCCCN1C` (stereo not drawn) is “inactive”; for `CCC(C)[C@@H](N)C(=O)O` (stereo partly drawn) it is “inactive”.

For `CC(C)(Oc1ccc(C2CCCc3ccccc32)cc1)C(=O)O` (stereo not drawn), the Potency entry was “inactive”. Under `CC(CC=O)CCCC(C)(C)O` (stereo not drawn) stands “inactive”. The entry for `S=C1SCN(Cc2ccccc2)CN1Cc1ccccc1` is “inactive”. The entry for `CC(C)Cc1ccc([C@@H](C)C(=O)NS(C)(=O)=O)cc1` is “inactive”; for `COc1cc2c(cc1OC)[C@@H](Cc1cc(OC)c(OC)c(OC)c1)[N+](C)(CCCOC(=O)CC/C=C/CCC(=O)OCCC[N+]1(C)CCc3cc(OC)c(OC)cc3[C@H]1Cc1cc(OC)c(OC)c(OC)c1)CC2` (stereo partly drawn) it is “inactive”.

The values are drawn from PubChem BioAssay (NCATS).
